Data published in paper PMC4336329 (PLoS ONE, 2015).
Hit rate of the full screen: of about 310,000 compounds, about 14,000 (4.5%) showed an effect of 50% or more. The effect is printed as a negative number. This is one part of a sample in which strong results are shown more often than they occur.

What follows are compounds tested against human ether-à-go-go-related gene (hERG) potassium channel (human, UniProt Q12809) (assay: primary screen, population patch clamp on CHO cells stably expressing hERG; higher = less effect of the substance).
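Also: peak tail current of the secondary pulse compared with the same well before compound.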

Chain of human ether-à-go-go-related gene (hERG) potassium channel (Q12809 whole entry, looked up): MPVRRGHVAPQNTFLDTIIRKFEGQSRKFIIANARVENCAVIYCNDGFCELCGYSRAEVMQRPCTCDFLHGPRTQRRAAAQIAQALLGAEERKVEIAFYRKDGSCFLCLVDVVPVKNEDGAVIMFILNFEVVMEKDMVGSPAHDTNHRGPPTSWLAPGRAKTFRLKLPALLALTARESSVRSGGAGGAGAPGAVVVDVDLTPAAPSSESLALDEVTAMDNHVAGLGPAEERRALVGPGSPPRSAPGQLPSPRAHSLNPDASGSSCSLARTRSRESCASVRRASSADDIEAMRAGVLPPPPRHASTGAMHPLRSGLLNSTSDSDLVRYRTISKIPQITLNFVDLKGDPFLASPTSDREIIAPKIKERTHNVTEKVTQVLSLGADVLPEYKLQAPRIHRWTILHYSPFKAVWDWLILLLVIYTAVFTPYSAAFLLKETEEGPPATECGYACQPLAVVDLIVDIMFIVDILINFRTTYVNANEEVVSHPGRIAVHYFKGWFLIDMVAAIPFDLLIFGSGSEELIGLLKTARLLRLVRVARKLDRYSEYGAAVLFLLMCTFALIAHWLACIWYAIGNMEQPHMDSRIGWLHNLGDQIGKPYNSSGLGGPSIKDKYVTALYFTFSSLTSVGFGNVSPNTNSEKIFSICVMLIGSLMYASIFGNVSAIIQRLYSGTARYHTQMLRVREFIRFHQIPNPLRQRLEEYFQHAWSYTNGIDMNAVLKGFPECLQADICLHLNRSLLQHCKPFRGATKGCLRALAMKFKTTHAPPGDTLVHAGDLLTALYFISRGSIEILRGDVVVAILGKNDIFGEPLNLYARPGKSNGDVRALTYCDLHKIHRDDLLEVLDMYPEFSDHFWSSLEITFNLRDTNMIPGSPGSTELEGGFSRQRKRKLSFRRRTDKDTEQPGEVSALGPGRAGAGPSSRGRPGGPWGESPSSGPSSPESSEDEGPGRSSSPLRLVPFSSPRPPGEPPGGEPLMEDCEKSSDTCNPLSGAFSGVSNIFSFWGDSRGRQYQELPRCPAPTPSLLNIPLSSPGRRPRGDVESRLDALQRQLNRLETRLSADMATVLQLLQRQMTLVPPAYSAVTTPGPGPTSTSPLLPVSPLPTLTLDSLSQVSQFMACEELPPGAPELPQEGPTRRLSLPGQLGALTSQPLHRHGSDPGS

Q: Which “hERG current change (%, negative = inhibition) at 10uM” value does the source give for `O=C(Nc1ccc(N2CCN(C(=O)c3cccs3)CC2)cc1)c1ccc([N+](=O)[O-])o1` here?
A: -25.5%

Q: With `COc1ccc(OCCN2CCN(C(=O)c3ccc(OC)cc3)CC2)cc1` as the compound, how does the “hERG current change (%, negative = inhibition) at 10uM” value read?
A: -87.2%

Q: Which “hERG current change (%, negative = inhibition) at 10uM” value does the source give for `O=C(Nc1ccc(S(=O)(=O)N2CCOCC2)cc1)c1ccc(Br)o1` here?
A: -64.8%

Q: How did the “hERG current change (%, negative = inhibition) at 10uM” value turn out when `O=C(CN1C(=O)NC2(CCCCCC2)C1=O)N1CCN(c2ccccc2)CC1` was run?
A: -2.9%

Q: How did the “hERG current change (%, negative = inhibition) at 10uM” value turn out when `CCN(CC)CCn1c2ccccc2c2nc(C)sc21` was run?
A: -30.6%

Q: Which “hERG current change (%, negative = inhibition) at 10uM” value does the source give for `O=C(Nc1ccc(Br)cc1Br)C1CC(=O)N(Cc2ccccc2)C1` (stereo not shown) here?
A: 10.7%

Q: Which “hERG current change (%, negative = inhibition) at 10uM” value does the source give for `COc1ccc(C(=O)N/C(=C\c2ccccc2)C(=O)NCCCn2ccnc2)cc1` here?
A: -55.8%

Q: With `CC(Cc1n[nH]c(=S)o1)c1ccccc1` (stereo not shown) as the compound, how does the “hERG current change (%, negative = inhibition) at 10uM” value read?
A: 20.7%

Q: `CCOc1ccc(C(=O)CCC(=O)N(CC)CC(=O)Nc2c(F)cccc2F)cc1` was tested. Which “hERG current change (%, negative = inhibition) at 10uM” value did it give?
A: -25.6%

Q: How did the “hERG current change (%, negative = inhibition) at 10uM” value turn out when `Cc1ccccc1C(=O)c1cccn1CC(=O)NCCCN1CC(C)CC(C)C1` (stereo not shown) was run?
A: -72.1%

Q: Which “hERG current change (%, negative = inhibition) at 10uM” value does the source give for `COCCNC(=O)COc1ccc(C)cc1C` here?
A: 10.4%

Q: `CCOc1ccc(C(CC(=O)O)NC(=O)c2ccco2)cc1` (stereo not shown) was tested. Which “hERG current change (%, negative = inhibition) at 10uM” value did it give?
A: 11%

Q: With `Cc1ccc(OCC(O)CN2CCCC2)cc1` (stereo not shown) as the compound, how does the “hERG current change (%, negative = inhibition) at 10uM” value read?
A: 11.5%

Q: For `CCn1ncc(Br)c1C(=O)Nc1sc2c(c1C(=O)OC)CCC2`, which “hERG current change (%, negative = inhibition) at 10uM” value is on record?
A: -40.8%

Q: For `S=c1[nH]nc(-c2ccc3ccccc3n2)n1-c1ccc2c(c1)OCCO2`, which “hERG current change (%, negative = inhibition) at 10uM” value is on record?
A: 17.7%

Q: For `O=C(NCCC(c1ccccc1)c1ccccc1)c1cccs1`, which “hERG current change (%, negative = inhibition) at 10uM” value is on record?
A: -14.2%

Q: How did the “hERG current change (%, negative = inhibition) at 10uM” value turn out when `O=C(COC(=O)CNC(=O)c1ccccc1Cl)Nc1ncc(C(F)(F)F)cc1Cl` was run?
A: -1.76%

Q: For `COc1cc(S(=O)(=O)NCc2ccc3c(c2)OCO3)ccc1Cl`, which “hERG current change (%, negative = inhibition) at 10uM” value is on record?
A: -26.1%

Q: Which “hERG current change (%, negative = inhibition) at 10uM” value does the source give for `Cc1ccc(C)c(CN2C(=O)CSc3ccc(C(=O)N4CCCC4)cc32)c1` here?
A: -17%

Q: How did the “hERG current change (%, negative = inhibition) at 10uM” value turn out when `Cc1c(C(=O)NCCN2CCOCC2)sc2nc(-c3ccc(F)cc3)cn12` was run?
A: -23.6%

Q: Which “hERG current change (%, negative = inhibition) at 10uM” value does the source give for `O=C(c1ccc([N+](=O)[O-])cc1)N1CCN(c2cccc3[nH]ccc23)CC1` here?
A: -72.7%

Q: How did the “hERG current change (%, negative = inhibition) at 10uM” value turn out when `COc1cc(NS(=O)(=O)c2ccc(NC(=S)NC(=O)c3ccco3)cc2)ncn1` was run?
A: 20.4%

Q: `O=c1oc(-c2cccs2)nc2sc3c(c12)CCCC3` was tested. Which “hERG current change (%, negative = inhibition) at 10uM” value did it give?
A: -1.83%

Q: Which “hERG current change (%, negative = inhibition) at 10uM” value does the source give for `O=[N+]([O-])c1ccc(N2CCN(c3ccccc3O)CC2)c(Cl)c1` here?
A: 9.9%

Q: For `CC1(c2cccc(Br)c2)NC(=O)N(CC(=O)Nc2ccc3c(c2)OCO3)C1=O` (stereo not shown), which “hERG current change (%, negative = inhibition) at 10uM” value is on record?
A: -12.5%

Q: Which “hERG current change (%, negative = inhibition) at 10uM” value does the source give for `Cc1ccc(Sc2ccc(CN3CCCCC3)cc2[N+](=O)[O-])cc1` here?
A: -27.4%

Q: `Cc1cccn2c(=O)nc(SCC(=O)N3CCC(C)CC3)nc12` was tested. Which “hERG current change (%, negative = inhibition) at 10uM” value did it give?
A: -39.5%

Q: With `O=C(Nc1ccc(Cl)cc1Cl)c1ccc2c(=O)n3c(nc2c1)CCC3` as the compound, how does the “hERG current change (%, negative = inhibition) at 10uM” value read?
A: -39.8%

Q: How did the “hERG current change (%, negative = inhibition) at 10uM” value turn out when `Cc1ccoc1C(=O)NCCNc1ccc(Cl)cc1[N+](=O)[O-]` was run?
A: -30.5%

Q: Which “hERG current change (%, negative = inhibition) at 10uM” value does the source give for `NC(=O)c1ccccc1OCC(=O)Nc1ccc2c(c1)CCC2` here?
A: 5.27%

Q: Which “hERG current change (%, negative = inhibition) at 10uM” value does the source give for `O=C(c1ccc2c3c(cccc13)CC2)C1CCCN(Cc2ccc(OCCO)cc2)C1` (stereo not shown) here?
A: -70.4%

Q: Which “hERG current change (%, negative = inhibition) at 10uM” value does the source give for `O=C(N/N=C/c1cccc([N+](=O)[O-])c1)C1CC(=O)N(c2ccc(Br)cc2)C1` (stereo not shown) here?
A: -46.6%

Q: For `Cc1occc1C(=O)N(C)CC1CCCN(CCc2ccccc2F)C1` (stereo not shown), which “hERG current change (%, negative = inhibition) at 10uM” value is on record?
A: -51.1%

Q: `CC(=O)Nc1ccc(S(=O)(=O)N2CCN(c3ncccn3)CC2)cc1` was tested. Which “hERG current change (%, negative = inhibition) at 10uM” value did it give?
A: 6.13%

Q: For `NNC(=O)CCN1CCN(Cc2ccccc2)CC1`, which “hERG current change (%, negative = inhibition) at 10uM” value is on record?
A: 17%

Q: Which “hERG current change (%, negative = inhibition) at 10uM” value does the source give for `COc1ccc2[nH]c(=O)c(CN(c3ccc(C)c(C)c3)S(C)(=O)=O)cc2c1` here?
A: 12.9%

Q: Which “hERG current change (%, negative = inhibition) at 10uM” value does the source give for `COc1ccc(C(=O)N2CCC(C(=O)c3c(C)cc(C)cc3C)CC2)cc1` here?
A: -55.3%

Q: How did the “hERG current change (%, negative = inhibition) at 10uM” value turn out when `CC(Oc1ccccc1)C(=O)Nc1cccc([N+](=O)[O-])c1` (stereo not shown) was run?
A: -22%

Q: With `CN(c1ccc(OCC(=O)OCC(=O)Nc2ccc(Br)cc2)cc1)S(=O)(=O)c1cccs1` as the compound, how does the “hERG current change (%, negative = inhibition) at 10uM” value read?
A: -0.388%

Q: How did the “hERG current change (%, negative = inhibition) at 10uM” value turn out when `O=C(Nc1cccc(C(F)(F)F)c1)Oc1ccc(Cl)c2cccnc12` was run?
A: 9.96%

Q: `NC(=O)C1CCN(C(=S)NC2CC3C=CC2C3)CC1` (stereo not shown) was tested. Which “hERG current change (%, negative = inhibition) at 10uM” value did it give?
A: 16.2%

Q: For `COc1cc(-c2noc(C)c2C#Cc2nccn2C)cc(OC)c1OC`, which “hERG current change (%, negative = inhibition) at 10uM” value is on record?
A: -53.4%

Q: `CN(C)CCCN(Cc1cc2cc3c(cc2[nH]c1=O)OCO3)C(=S)Nc1ccccc1` was tested. Which “hERG current change (%, negative = inhibition) at 10uM” value did it give?
A: -36.6%
